Among the data in article PMC7862700, “An all-to-all approach to the identification of sequence-specific readers for epigenetic DNA modifications on cytosine” are binding signal values, retold here.

What all share (assay): DAPPL (digital affinity profiling via proximity ligation, sequencing); 10 mM Tris-HCl pH 7.5, 50 mM NaCl, 1 mM DTT, 4% glycerol, room temperature, 30 min; GST-TFs on glutathione beads, 16-mer random dsDNA library, 0.1% formaldehyde crosslink after washing; high values mean tight binding
Experiment [1] concerns the target T1, FEV (Homo sapiens, UniProt Q99581 1-238).
T1 sequence: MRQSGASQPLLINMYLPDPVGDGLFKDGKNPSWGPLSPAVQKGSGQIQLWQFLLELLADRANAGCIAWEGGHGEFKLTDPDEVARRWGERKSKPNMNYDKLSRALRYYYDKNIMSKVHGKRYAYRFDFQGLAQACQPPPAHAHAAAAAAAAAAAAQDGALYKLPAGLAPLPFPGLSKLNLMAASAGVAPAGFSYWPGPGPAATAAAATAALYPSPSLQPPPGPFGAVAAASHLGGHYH
To be noted: protein: recombinant; tags: N-terminal GST; dsDNA, one strand shown. Summed up: (§1)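 Human transcription factors fused to GST were expressed in yeast, captured on glutathione beads, given DNA barcodes and pooled with a GST-only negative control. Pools were incubated with 200 nmole of a 16-mer random double-stranded DNA library in Tris/NaCl/DTT/glycerol buffer at room temperature for 30 min. They were then washed, crosslinked with 0.1% formaldehyde, proximity-ligated (BsaI/T4 ligase, 1 h, 37 °C), PCR-amplified and sequenced on an Illumina NextSeq500. Binding signal is each 6-mer's read frequency for a factor divided by its frequency for the GST control.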

For experiment [2], the target named is ETV5 (Homo sapiens, UniProt P41161 1-510). To be noted: protein: recombinant; tags: N-terminal GST; dsDNA, one strand shown. Summed up:
as §1

Experiment [3] addresses HSF1 (Homo sapiens, UniProt Q00613 1-529). As to conditions: protein: recombinant; tags: N-terminal GST; chain copies: 3; dsDNA, one strand shown. Summed up:
as §1

The target in experiment [4] is T2, SPIC (Homo sapiens, UniProt Q8N5J4 1-248).
T2 sequence: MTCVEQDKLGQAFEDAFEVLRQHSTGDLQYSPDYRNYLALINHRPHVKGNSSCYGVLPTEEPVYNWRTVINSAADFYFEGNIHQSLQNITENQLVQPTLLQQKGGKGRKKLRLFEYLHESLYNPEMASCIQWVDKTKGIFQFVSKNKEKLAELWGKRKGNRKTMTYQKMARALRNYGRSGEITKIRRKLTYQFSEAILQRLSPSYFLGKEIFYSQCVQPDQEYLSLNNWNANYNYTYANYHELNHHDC
To be noted: protein: recombinant; tags: N-terminal GST; dsDNA, one strand shown. Summed up:
as §1

Experiment [5] addresses ELF4 (Homo sapiens, UniProt Q99607 1-663). To be noted: protein: recombinant; tags: N-terminal GST; dsDNA, one strand shown. Summed up:
as §1

Experiment [6] deals with T3, ELK4 (Homo sapiens, UniProt P28324-2 1-405).
T3 sequence: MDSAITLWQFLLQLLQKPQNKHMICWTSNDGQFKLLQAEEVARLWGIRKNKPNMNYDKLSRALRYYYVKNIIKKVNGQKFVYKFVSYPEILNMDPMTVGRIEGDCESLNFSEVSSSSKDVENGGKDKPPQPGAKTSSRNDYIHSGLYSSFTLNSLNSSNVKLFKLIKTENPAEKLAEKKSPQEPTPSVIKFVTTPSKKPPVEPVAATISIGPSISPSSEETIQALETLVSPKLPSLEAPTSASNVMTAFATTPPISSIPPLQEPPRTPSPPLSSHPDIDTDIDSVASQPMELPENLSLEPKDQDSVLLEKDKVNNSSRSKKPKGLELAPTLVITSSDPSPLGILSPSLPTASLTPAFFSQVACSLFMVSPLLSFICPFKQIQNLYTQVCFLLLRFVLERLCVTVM
To be noted: protein: recombinant; tags: N-terminal GST; dsDNA, one strand shown. The essentials:
as §1

The target of experiment [7] is T4, ETV2 (Homo sapiens, UniProt O00321 1-342).
T4 sequence: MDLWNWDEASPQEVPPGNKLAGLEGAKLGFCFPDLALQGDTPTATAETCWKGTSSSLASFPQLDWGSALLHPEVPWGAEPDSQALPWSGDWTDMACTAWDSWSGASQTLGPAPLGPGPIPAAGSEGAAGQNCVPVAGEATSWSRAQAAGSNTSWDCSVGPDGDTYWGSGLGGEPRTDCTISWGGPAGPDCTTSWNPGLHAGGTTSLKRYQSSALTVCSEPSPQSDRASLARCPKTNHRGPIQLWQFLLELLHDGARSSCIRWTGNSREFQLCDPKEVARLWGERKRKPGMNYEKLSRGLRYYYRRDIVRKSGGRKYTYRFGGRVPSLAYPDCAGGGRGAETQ
As to conditions: protein: recombinant; tags: N-terminal GST; dsDNA, one strand shown. Summed up:
as §1

The target in experiment [8] is T5, ELF3 (Homo sapiens, UniProt P78545 1-371).
T5 sequence: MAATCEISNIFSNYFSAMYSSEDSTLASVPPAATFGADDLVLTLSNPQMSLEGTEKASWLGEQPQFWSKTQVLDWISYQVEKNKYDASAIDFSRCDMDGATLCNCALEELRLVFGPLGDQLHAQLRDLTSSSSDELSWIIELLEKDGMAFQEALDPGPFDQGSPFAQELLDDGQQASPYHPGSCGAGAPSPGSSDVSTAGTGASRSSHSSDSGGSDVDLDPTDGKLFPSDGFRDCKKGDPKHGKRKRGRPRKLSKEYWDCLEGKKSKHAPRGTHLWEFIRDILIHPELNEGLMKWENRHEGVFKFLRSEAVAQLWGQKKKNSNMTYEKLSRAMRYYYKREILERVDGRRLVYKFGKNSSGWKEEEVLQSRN
As to conditions: protein: recombinant; tags: N-terminal GST; dsDNA, one strand shown. The essentials: as §1

Experiment [9] has as its target CRX (Homo sapiens, UniProt O43186 1-299). As to conditions: protein: recombinant; tags: N-terminal GST; dsDNA, one strand shown. Summed up: as §1
For experiment [10], the target named is ETV1 (Homo sapiens, UniProt P50549 1-477). To be noted: protein: recombinant; tags: N-terminal GST; dsDNA, one strand shown. The essentials: as §1
Experiment [11] addresses T6, ERF (Homo sapiens, UniProt P50548 1-548).
T6 sequence: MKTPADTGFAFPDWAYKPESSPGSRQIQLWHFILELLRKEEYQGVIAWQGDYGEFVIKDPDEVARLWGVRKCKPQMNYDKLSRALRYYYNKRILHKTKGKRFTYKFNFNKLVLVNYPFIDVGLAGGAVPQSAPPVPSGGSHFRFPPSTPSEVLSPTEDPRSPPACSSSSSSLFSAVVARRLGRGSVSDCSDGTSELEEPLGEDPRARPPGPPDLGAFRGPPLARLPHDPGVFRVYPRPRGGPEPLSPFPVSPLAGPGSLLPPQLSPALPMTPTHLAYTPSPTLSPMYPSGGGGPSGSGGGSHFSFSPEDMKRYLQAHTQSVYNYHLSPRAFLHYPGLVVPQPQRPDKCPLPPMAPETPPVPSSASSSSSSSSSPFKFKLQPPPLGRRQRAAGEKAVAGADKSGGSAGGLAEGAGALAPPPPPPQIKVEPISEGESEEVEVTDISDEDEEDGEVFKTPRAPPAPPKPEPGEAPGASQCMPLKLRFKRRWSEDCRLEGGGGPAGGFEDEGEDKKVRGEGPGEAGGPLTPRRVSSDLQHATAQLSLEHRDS
As to conditions: protein: recombinant; tags: N-terminal GST; dsDNA, one strand shown. The essentials: as §1

For experiment [12], the target named is T7, ETV3L (Homo sapiens, UniProt Q6ZN32 1-361).
T7 sequence: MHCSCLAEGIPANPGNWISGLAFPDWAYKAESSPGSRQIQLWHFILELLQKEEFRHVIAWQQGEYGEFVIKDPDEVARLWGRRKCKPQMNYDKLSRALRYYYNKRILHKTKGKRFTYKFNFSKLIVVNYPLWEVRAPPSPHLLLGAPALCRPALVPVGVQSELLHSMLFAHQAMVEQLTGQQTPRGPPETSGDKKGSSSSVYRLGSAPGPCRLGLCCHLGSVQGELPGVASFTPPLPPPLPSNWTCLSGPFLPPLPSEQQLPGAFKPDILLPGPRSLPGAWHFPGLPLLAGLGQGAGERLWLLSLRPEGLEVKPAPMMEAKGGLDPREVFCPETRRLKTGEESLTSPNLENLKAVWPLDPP
To be noted: protein: recombinant; tags: N-terminal GST; dsDNA, one strand shown. The essentials:
as §1

Experiment [13] concerns the target T8, ETS2 (Homo sapiens, UniProt P15036 1-469).
T8 sequence: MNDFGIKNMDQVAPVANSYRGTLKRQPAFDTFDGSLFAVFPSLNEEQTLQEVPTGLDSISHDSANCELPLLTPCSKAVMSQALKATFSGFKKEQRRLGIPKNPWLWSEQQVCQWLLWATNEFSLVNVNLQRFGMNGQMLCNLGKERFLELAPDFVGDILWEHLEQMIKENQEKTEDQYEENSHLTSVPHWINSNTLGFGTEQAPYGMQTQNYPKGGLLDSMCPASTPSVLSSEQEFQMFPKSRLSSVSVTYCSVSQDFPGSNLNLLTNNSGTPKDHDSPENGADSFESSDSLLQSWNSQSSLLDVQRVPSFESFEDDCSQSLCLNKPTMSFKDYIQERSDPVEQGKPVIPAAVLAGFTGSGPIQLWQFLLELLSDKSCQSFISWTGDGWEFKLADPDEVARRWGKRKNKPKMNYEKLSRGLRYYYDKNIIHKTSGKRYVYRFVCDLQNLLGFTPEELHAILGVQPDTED
To be noted: protein: recombinant; tags: N-terminal GST; dsDNA, one strand shown. The essentials: as §1

Experiment [14] has as its target T9, SPDEF (Homo sapiens, UniProt O95238 1-335).
T9 sequence: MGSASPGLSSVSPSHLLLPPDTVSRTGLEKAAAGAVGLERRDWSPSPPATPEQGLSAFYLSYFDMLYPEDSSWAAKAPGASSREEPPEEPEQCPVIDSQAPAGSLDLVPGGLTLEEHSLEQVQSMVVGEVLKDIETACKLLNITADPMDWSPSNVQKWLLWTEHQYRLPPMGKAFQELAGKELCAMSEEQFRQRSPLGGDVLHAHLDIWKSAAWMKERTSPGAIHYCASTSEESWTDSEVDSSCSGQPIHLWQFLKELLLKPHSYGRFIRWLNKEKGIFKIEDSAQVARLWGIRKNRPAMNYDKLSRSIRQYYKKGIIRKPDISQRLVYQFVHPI
As to conditions: protein: recombinant; tags: N-terminal GST; dsDNA, one strand shown. Summed up:
as §1

Experiment [15] concerns the target T10, ETV7 (Homo sapiens, UniProt Q9Y603 1-341).
T10 sequence: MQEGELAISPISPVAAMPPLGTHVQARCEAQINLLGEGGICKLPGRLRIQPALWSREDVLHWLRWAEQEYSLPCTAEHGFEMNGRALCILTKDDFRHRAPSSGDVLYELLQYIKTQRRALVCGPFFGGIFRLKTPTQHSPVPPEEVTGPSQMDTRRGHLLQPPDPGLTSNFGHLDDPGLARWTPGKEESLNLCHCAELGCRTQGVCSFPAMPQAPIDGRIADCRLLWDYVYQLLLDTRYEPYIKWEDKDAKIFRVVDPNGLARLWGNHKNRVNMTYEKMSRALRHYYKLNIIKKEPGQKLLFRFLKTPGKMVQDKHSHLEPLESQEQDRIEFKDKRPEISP
To be noted: protein: recombinant; tags: N-terminal GST; dsDNA, one strand shown. The essentials:
as §1

Experiment [16] deals with T11, ELF5 (Homo sapiens, UniProt Q9UKW6-2 1-255).
T11 sequence: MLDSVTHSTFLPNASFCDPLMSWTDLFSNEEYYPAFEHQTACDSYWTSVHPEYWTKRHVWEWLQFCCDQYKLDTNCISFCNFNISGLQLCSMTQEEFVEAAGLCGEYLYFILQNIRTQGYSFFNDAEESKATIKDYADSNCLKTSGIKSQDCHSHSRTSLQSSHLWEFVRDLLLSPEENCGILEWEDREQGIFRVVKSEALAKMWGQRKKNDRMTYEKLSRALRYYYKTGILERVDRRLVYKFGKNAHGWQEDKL
To be noted: protein: recombinant; tags: N-terminal GST; dsDNA, one strand shown. The essentials:
as §1

Experiment [17] addresses T12, ETV3 (Homo sapiens, UniProt P41162-2 1-143).
T12 sequence: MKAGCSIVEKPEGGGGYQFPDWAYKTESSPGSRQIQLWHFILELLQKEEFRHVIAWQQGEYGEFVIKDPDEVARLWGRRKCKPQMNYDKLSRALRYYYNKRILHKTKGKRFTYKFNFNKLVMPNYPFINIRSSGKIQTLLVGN
To be noted: protein: recombinant; tags: N-terminal GST; dsDNA, one strand shown. The essentials: as §1

The target of experiment [18] is ETV6 (Homo sapiens, UniProt P41212 1-452). As to conditions: protein: recombinant; tags: N-terminal GST; dsDNA, one strand shown. Summed up:
as §1

Sequence of ELF4 (Q99607 whole entry): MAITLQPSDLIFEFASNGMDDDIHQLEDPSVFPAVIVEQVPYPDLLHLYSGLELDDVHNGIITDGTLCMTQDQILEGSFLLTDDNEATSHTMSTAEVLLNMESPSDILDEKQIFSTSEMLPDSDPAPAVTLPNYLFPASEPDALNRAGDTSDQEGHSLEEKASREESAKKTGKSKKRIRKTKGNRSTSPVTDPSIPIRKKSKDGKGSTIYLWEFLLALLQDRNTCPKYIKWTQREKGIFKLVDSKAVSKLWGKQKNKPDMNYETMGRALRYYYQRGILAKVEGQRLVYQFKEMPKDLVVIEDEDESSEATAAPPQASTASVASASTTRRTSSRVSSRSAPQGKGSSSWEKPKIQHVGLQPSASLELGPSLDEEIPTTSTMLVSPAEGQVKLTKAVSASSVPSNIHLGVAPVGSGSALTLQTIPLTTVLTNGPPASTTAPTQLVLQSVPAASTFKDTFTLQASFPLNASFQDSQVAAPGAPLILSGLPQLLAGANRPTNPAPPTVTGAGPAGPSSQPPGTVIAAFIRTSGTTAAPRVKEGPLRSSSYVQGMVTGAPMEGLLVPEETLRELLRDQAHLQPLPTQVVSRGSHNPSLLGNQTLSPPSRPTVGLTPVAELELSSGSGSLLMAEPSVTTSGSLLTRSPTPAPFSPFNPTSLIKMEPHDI
Sequence of CRX (O43186 whole entry): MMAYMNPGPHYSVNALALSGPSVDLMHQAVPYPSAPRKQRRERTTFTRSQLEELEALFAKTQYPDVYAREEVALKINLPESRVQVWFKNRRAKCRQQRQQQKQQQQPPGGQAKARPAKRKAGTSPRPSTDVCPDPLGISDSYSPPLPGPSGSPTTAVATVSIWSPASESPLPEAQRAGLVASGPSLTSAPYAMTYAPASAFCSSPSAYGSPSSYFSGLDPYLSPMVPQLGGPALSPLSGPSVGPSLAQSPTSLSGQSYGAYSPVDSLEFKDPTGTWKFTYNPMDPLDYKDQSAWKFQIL
Sequence of ETV1 (P50549 whole entry): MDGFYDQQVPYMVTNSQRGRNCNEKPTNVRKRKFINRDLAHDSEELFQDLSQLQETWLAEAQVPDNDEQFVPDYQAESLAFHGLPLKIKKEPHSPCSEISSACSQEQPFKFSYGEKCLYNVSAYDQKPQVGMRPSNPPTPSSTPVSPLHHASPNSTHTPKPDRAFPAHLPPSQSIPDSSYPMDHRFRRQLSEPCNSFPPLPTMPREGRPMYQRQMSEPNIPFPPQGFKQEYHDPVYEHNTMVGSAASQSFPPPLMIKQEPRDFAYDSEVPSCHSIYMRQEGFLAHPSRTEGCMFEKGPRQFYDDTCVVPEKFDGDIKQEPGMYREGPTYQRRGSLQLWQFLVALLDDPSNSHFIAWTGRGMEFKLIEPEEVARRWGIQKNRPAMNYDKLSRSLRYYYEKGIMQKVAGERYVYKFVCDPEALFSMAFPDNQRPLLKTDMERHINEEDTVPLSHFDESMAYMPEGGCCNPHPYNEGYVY
Sequence of HSF1 (Q00613 whole entry): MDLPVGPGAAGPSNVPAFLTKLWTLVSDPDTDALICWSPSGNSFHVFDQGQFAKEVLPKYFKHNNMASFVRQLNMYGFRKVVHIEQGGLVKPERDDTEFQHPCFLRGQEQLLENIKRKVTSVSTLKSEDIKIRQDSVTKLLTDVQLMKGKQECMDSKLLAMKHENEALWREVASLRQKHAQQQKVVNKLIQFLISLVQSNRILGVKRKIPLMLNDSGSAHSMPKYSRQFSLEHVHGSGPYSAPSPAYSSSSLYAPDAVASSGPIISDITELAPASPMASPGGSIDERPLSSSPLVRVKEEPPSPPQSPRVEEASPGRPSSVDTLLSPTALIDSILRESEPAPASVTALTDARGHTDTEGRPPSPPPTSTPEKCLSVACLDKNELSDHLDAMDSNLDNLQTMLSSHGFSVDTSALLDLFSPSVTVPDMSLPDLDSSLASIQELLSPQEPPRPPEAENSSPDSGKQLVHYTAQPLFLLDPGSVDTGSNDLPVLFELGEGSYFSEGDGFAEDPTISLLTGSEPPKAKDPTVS
Sequence of ETV5 (P41161 whole entry): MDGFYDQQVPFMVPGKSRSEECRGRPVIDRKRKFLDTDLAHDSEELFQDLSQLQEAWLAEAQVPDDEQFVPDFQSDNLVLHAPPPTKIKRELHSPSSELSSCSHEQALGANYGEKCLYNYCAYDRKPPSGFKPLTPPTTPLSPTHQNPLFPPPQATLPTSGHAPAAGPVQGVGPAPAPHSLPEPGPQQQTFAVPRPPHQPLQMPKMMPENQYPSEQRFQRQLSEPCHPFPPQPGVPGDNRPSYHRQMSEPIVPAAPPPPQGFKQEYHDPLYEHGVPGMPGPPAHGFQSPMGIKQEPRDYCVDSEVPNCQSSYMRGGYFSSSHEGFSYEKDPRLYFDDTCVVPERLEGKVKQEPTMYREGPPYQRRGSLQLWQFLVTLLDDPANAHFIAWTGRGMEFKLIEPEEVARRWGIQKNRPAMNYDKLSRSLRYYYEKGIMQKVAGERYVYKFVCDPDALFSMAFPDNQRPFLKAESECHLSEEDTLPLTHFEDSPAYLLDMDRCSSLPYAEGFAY
Sequence of ETV6 (P41212 whole entry): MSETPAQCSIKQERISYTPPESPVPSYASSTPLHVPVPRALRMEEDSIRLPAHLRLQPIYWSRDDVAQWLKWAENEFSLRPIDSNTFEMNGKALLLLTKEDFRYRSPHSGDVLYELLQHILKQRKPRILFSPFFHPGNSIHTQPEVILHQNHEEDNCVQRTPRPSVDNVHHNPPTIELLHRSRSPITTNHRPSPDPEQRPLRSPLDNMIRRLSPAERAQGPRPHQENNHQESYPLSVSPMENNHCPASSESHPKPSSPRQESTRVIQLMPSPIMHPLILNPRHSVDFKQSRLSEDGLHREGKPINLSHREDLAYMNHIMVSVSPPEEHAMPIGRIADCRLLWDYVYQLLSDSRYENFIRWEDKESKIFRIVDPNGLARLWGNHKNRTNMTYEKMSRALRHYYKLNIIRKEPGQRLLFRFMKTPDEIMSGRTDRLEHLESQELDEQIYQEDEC

Regarding AAATGT, the binding signal in experiment [1] is 1.27 fold enrichment (6-mer frequency, TF over GST control); in experiment [2], 1.28 fold enrichment (6-mer frequency, TF over GST control); in experiment [3], 1.19 fold enrichment (6-mer frequency, TF over GST control); in experiment [4], 1.25 fold enrichment (6-mer frequency, TF over GST control); in experiment [5] it was 1.27 fold enrichment (6-mer frequency, TF over GST control); in experiment [6], 1.4 fold enrichment (6-mer frequency, TF over GST control). In addition, the binding signal in [7] is 1.36 fold enrichment (6-mer frequency, TF over GST control); in experiment [8], 1.54 fold enrichment (6-mer frequency, TF over GST control); in experiment [9], 1.04 fold enrichment (6-mer frequency, TF over GST control); in experiment [10] it was 1.39 fold enrichment (6-mer frequency, TF over GST control); in experiment [11], 1.27 fold enrichment (6-mer frequency, TF over GST control); in experiment [12], 1.33 fold enrichment (6-mer frequency, TF over GST control). The binding signal in [13] is 1.44 fold enrichment (6-mer frequency, TF over GST control); in [14], 1.27 fold enrichment (6-mer frequency, TF over GST control); in experiment [15] it was 1.27 fold enrichment (6-mer frequency, TF over GST control); in experiment [16] it was 1.48 fold enrichment (6-mer frequency, TF over GST control); in experiment [17], 1.3 fold enrichment (6-mer frequency, TF over GST control); in experiment [18], 1.31 fold enrichment (6-mer frequency, TF over GST control).
